Bioassay records deposited in PubChem by several laboratories.
PLAP act: activators of human placental alkaline phosphatase; purified PLAP enzyme, luminescent substrate read-out; stronger effect = higher value; P05187; activation fold at 20 µM; AID 696; 1.2% of 96,000 active; in the data active = activation fold above about 2
BAP1 inh: inhibitors of human BAP1 deubiquitinase; recombinant BAP1, Ub-AMC hydrolysis fluorescence kinetic; stronger effect = lower value; calls only at 20 µM; 0.48% of 72,000 active;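 active = activity remaining at or below 50% of control, provided the compound also passes the data quality filters; inactive = the rest, including low values that fail the filters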;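 note: 100% = DMSO wells rate and 0% = substrate alone blank rate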
HePTP inh: human HePTP phosphatase inhibition; 0.64% of 110,000 active; recombinant HePTP phosphatase activity, OD absorbance; inhibition, % at 20 µM; P35236; in the data active = inhibition above about 50%; inconclusive = no clear call, values can overlap the other calls;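 note: plate controls were vehicle for no effect and reference inhibitor for full effect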
DUSP1 inh: human dual specificity phosphatase 1 inhibition | recombinant MKP-1, OMFP hydrolysis fluorescence | 0.15% of 65,000 active | AID 374 | P28562 | inhibition, %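 (compounds tested at a single concentration somewhere between 10 and 100 µM)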;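 active = inhibition above about 50%, limit read from the data; inconclusive = inhibition over screen mean plus 3 SD, below that limit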;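 note: 0% = DMSO max control wells and 100% = wells with enzyme stopped by NaOH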
Cdc25B inh: inhibitors of human Cdc25B phosphatase. P30305. recombinant Cdc25B, OMFP fluorescence Ex485/Em525. inhibition, %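 (compounds tested at 10 µM final in the well)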. 0.1% of 65,000 active. AID 368; in the data active = inhibition above about 50%
Target sequence (P30305 whole entry, looked up): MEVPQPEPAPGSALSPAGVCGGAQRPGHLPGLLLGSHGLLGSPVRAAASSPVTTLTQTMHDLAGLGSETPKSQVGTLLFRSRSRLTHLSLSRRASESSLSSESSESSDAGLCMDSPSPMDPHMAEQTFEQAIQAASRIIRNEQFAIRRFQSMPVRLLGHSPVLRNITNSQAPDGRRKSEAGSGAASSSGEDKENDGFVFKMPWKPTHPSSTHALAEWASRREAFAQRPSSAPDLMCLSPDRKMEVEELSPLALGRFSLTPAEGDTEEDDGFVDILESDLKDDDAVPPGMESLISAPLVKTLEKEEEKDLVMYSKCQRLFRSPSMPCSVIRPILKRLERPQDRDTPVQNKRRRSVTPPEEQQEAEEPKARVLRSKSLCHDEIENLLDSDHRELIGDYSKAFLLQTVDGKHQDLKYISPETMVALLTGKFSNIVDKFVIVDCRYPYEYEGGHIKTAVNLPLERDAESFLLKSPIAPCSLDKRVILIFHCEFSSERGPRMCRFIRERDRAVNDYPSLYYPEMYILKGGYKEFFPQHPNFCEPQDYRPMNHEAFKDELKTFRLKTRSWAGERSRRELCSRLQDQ
Redox 05 DTT: generates H2O2 by redox cycling in 0.5 mM DTT | 50% of 30 active | EC50, µM | cell-free redox cycling H2O2 generation | shares compounds with Cdc25B inh; in the data active = EC50 below about 30 µM
Redox H2O2 1DTT: generates H2O2 by redox cycling in 1 mM DTT. shares compounds with Cdc25B inh. cell-free redox cycling H2O2 generation. EC50, µM. 30 tested, under 10 active. AID 683; in the data active = EC50 below about 50 µM
Redox cycler: generates H2O2 by redox cycling in DTT. shares compounds with DUSP1 inh. Redox cycling H2O2 generation, phenol red/HRP. EC50, µM. 60 tested, under 10 active; call rule not given here
BAP1 inh conf: BAP1 (human) enzyme inhibition, confirmed; shares compounds with BAP1 inh; purified BAP1, Ub-ethyl ester hydrolysis, HPLC; stronger effect = lower value; % of control activity, % at 20 µM; 8% of 310 active; AID 753;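 active = percent of control activity at or below 60%; inconclusive = HPLC trace unusable from injection failure or solvent front hiding peaks; inactive = the rest, plus ubiquitin peak ratio over a set limit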
Numbers without * were called inactive; i = inactive; ? = inconclusive; . = not tested or not shown; + = active, no number. The list is not random: actives were taken first. Their share in the collection is about 1.4%.

SMILES	PLAP act	BAP1 inh	HePTP inh	DUSP1 inh	Cdc25B inh	others
O=C(Nc1ccc2nc(-c3ccco3)c(-c3ccco3)nc2c1)N1CCCCCC1	1.4	.	32	51*	51*	Redox 05 DTT=>50;Redox H2O2 1DTT=>50;Redox cycler=>50
Cc1ccc(C(C)C)c(OCC(=O)Nc2ccc3c(c2)nc(CN2CCCC2)n3C)c1	2*	.	.	.	.
CCCOc1ccccc1C1C(C(=O)OCC)=C(C)NC2=C1C(=O)CC(c1ccc(Cl)cc1)C2 (stereo unspecified)	.	.	8	.	.
COc1cc2ccccc2cc1C(=O)NCCCNc1ccc([N+](=O)[O-])cc1	.	.	45	.	.
Cc1ccccc1N(C)S(=O)(=O)c1ccc(Cl)cc1	.	.	9	.	.
CC(C)COc1ccc(C(=O)N2c3ccccc3CC2C)cc1 (stereo unspecified)	.	.	-7	.	.
CCn1c(=O)c2c3c(sc2n2c(=S)[nH]nc12)CCC3	1	.	.	.	.
Cc1ccccc1Nc1cc2ccccc2c(=O)[nH]1	0.7	i	0	8	81*	Redox 05 DTT=>50;Redox H2O2 1DTT=>50
O=C(NCCCCNC(=O)c1cccnc1)c1cccnc1	1	i	2	7	-7
CC1=C(C)CC2C(=O)N(c3cccc(C(F)(F)F)c3)C(=O)C2C1 (stereo unspecified)	.	.	0	.	.
C=CCN1C(=O)C(CC(=O)Nc2ccc(C)cc2)SC1=Nc1c(C)n(C)n(-c2ccccc2)c1=O (stereo unspecified)	2.1*	.	.	.	.
CCN1C(=O)/C(=C\c2ccc(OC(=O)c3cccs3)c(OC)c2)SC1=S	.	.	-11	.	.
COc1ccccc1OCc1ccc(C(=O)N2N=C(C(F)F)CC2(O)C(F)F)o1 (stereo unspecified)	1.6	.	.	.	.
COc1ccc(N2C(=O)c3ccc(C(=O)Nc4cc(Cl)ccc4C(=O)O)cc3C2=O)cc1	.	.	102*	.	.
CCCSc1nnc(NC(=O)c2sc3nc(-c4cccs4)ccc3c2N)s1	1.5	.	7	53*	20	Redox cycler=>50
CC1CCc2nc(NC(=O)c3cc(C(C)(C)C)nn3C)sc2C1 (stereo unspecified)	.	+	4	-19	2	BAP1 inh conf=123
CN(C)CCCNC(=O)Cc1ccc(Cl)cc1	.	.	2	.	.
Cc1csc(NC(=O)c2sc3nc(-c4cccs4)ccc3c2N)n1	1	.	0	29	2
COc1ccc(-n2c(SCC(=O)Nc3ccc4c(c3)OCO4)nc3c(c2=O)SCC3)cc1	1.7	+	4	22	-30	BAP1 inh conf=105
FC(F)(F)c1ccc(N2CCOCC2)c(Nc2nc3ccccc3n3cnnc23)c1	1.3	.	2	61*	-10	Redox cycler=>50
COc1ccc(-c2cc(-c3c(O)c(OC)c4occc4c3OC)[nH]n2)cc1	2.3*	.	.	.	.
Nc1c(N2CCCC2)cc(Cl)c2nonc12	0.7	i	4	72*	5	Redox cycler=>50
CC(=O)C(C(C)=O)c1c(Cl)c(O)c(O)c2c(C(=O)c3ccccc3)coc12	1.4	+	-10	10	10	BAP1 inh conf=64
CCCOc1ccc(C2Nc3ccccc3NC3=C2C(=O)CC(c2ccc(OC)c(OC)c2)C3)cc1 (stereo unspecified)	.	.	0	.	.
Cc1ccc(-c2cc(C(=O)Nc3ccncc3)c3ccccc3n2)cc1C	.	.	2	.	.
SMILES	PLAP act	BAP1 inh	HePTP inh	DUSP1 inh	Cdc25B inh	others
O=C(CSc1nc2c(c(=O)n1-c1ccc(Cl)cc1)SCC2)N1CCOCC1	1.1	i	4	0	-31
Cc1ccc(C)c(Nc2ncnc3nc[nH]c23)c1	2.4*	i	-2	-3	-1
CCc1cccc(NC(=O)CSCc2cc(=O)[nH][nH]2)c1	2.5*	.	.	.	.
CC1CCc2nc(NC(=O)c3ccc(S(=O)(=O)N4CCOCC4)cc3)sc2C1 (stereo unspecified)	.	i	.	.	.
O=C(c1cccs1)c1no[n+]([O-])c1C(=O)c1cccs1	1	i	.	91*	11	Redox cycler=>50
Cc1ccc2c(c1C)NC(C(=O)O)C1CC=CC21 (stereo unspecified)	1.3	.	.	?	53*	Redox 05 DTT=>50;Redox H2O2 1DTT=>50
O=c1[nH]c(-c2ccc(O)c(Br)c2)nc2sc3c(c12)CCCC3	.	.	5	.	.
COc1ccc(C(=O)/C=C/c2ccc(SC)cc2)cc1OC	.	.	10	.	.
COc1ccc(Cl)cc1NC(=O)c1ccc(CN(c2ccccc2)S(C)(=O)=O)cc1	.	.	10	.	.
O=C(O)C1=CC(=C(c2ccc(O)c(C(=O)O)c2)c2ccc(O)c(C(=O)O)c2)C=CC1=O	.	+	.	.	.
O=C(N/N=C/c1ccc2c(c1)OCO2)c1sc2cc(Cl)ccc2c1Cl	.	.	58*	.	.
O=[N+]([O-])c1c(Nc2ccccc2O)ncnc1Nc1ccccc1O	.	.	1	.	.
O=C(N/C=N/OCc1ccc(Cl)cc1Cl)NOCc1ncc(C(F)(F)F)cc1Cl	2*	.	.	.	.
O=C(NCCSc1c[nH]c2ccccc12)c1ccco1	0.8	i	4	-4	-7
O=C(NN=C(/C=C/c1ccccc1)/C=C/c1ccccc1)c1cccnc1	.	.	7	.	.
c1cnc2c(OCc3nc4ccccc4[nH]3)cccc2c1	2.1*	i	14	-7	4
Cc1ccc(C)c(OCC(O)CN2CCN(c3ccccc3)CC2)c1 (stereo unspecified)	.	.	7	.	.
CCc1nc(SCC(=O)Nc2ccc3c(c2)OCCO3)c2oc3ccccc3c2n1	1	+	4	17	-14	BAP1 inh conf=?
CC1(C)CC(=O)C2=C(C1)OC1=C(C(=O)CC(C)(C)C1)C2c1ccc(-c2ccccc2Cl)o1	.	.	5	.	.
Cc1cc(C)nc(/N=C(/N)Nc2ccc3ccccc3c2)n1	.	.	-3	.	.
COc1ccc(Br)cc1/C=c1\sc2nc(-c3ccco3)nn2c1=O	1.9	+	.	58*	61*	Redox 05 DTT=>50;Redox H2O2 1DTT=>50;Redox cycler=>50;BAP1 inh conf=75
CCCCCNC(=O)c1ccc2c(=O)[nH]c3c(C(=O)NCC4CCCO4)sc(=S)n3c2c1 (stereo unspecified)	1.6	i	4	55*	-4	Redox cycler=>50
CCOC(=O)c1ccc(Nc2ncnc3nc[nH]c23)cc1	1.2	.	5	-4	-15
COc1ccc(OC)c(Nc2nc(-c3sc(NC(=O)C(C)(C)C)nc3C)cs2)c1	1.1	.	.	.	.
CCCc1noc(-c2ccc(C(C)(C)C)cc2)n1	.	.	8	.	.
SMILES	PLAP act	BAP1 inh	HePTP inh	DUSP1 inh	Cdc25B inh	others
N#Cc1c(N)sc(=S)c2c1CCN(Cc1ccccc1)C2	0.9	i	?	100*	102*	Redox 05 DTT=13*;Redox H2O2 1DTT=24*;Redox cycler=35*
Cc1ccc(NC(=O)CSc2ccc(Cl)cc2Cl)cc1	.	.	7	.	.
CC(C)c1ccc(-c2cc(C(=O)N3N=C(C(F)F)CC3(O)C(F)F)c3ccccc3n2)cc1 (stereo unspecified)	2.1*	.	.	.	.
COc1cc2c(cc1OC)-c1cc(N3CCCc4ccccc43)nc(=O)n1CC2	1.6	i	3	25	4
O=C(O)c1cccc2c(=O)oc3ccccc3c12	.	.	2	.	.
CCOC(=O)C(C(=O)OCC)c1cc(Br)c2noc3c2c1C(=O)c1ccccc1-3	1.1	.	-9	32	62*	Redox 05 DTT=26*;Redox H2O2 1DTT=46*
Cc1sc(NC(=O)CSc2nnc(-c3ccccc3)o2)c(C#N)c1C	1	+	1	-2	-6	BAP1 inh conf=37*
O=C(/C=C/c1ccco1)Nc1ccc(O)c(-c2nc3ccccc3o2)c1	.	.	3	.	.
